The source of these data is the supplement of paper PMC10681739.

The target in experiment [1] is T1, ETS1 (UniProt P14921).
T1 sequence: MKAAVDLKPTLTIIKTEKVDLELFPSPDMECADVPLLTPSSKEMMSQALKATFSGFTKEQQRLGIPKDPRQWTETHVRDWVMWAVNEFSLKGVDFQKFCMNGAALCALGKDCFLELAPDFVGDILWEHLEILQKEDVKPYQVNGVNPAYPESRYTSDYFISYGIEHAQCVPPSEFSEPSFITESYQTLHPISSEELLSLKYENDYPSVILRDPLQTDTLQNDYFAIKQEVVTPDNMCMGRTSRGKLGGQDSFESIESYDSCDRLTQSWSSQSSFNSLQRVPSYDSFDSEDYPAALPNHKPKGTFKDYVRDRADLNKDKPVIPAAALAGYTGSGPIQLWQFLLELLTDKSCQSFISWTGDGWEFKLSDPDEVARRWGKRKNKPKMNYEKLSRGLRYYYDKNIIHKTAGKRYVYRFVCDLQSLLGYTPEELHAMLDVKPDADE
In words: ETS1 binding intensity (PBM fluorescence), ETS1 alone (arbitrary fluorescence units); higher = stronger binding. The note with it: ETS1 concentration 1 nM; RUNX1 concentration 0 nM.

Experiment [2] concerns the target RUNX1 (UniProt Q01196). In words: RUNX1 binding intensity (PBM fluorescence), RUNX1 alone (arbitrary fluorescence units); higher = stronger binding. The note with it: RUNX1 concentration 2 nM; ETS1 concentration 0 nM. The protocol: (§1)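 Cooperative gcPBM on 36-bp genomic probes with neighbouring ETS1 and RUNX1 sites. Recombinant human RUNX1 (2 nM) was incubated alone or with ETS1 (25 nM) and detected with anti-RUNX1 antibody plus Alexa488 secondary. Values are medians over 4 replicate spots; the RUNX1+ETS1 data were normalised to the RUNX1-only data. The probes sit in constant array flanks that are not printed.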

For experiment [3], the target named is T1, ETS1. In words: ETS1 binding intensity (PBM fluorescence) in presence of RUNX1, normalised to ETS1-only experiment (arbitrary fluorescence units); higher = stronger binding. The conditions noted are these: ETS1 concentration 1 nM; RUNX1 concentration 25 nM.
Experiment [4] has as its target RUNX1 (UniProt Q01196). In words: RUNX1 binding intensity (PBM fluorescence) in presence of ETS1, normalised to RUNX1-only experiment (arbitrary fluorescence units); higher = stronger binding. The note with it: RUNX1 concentration 2 nM; ETS1 concentration 25 nM. How it is done: as §1
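Wherever RUNX1 binding intensity (PBM fluorescence) in presence of ETS1, normalised to RUNX1-only experiment is given: Full-length recombinant human ETS1 or RUNX1 bound to double-stranded 36-bp genomic probes on microarrays, detected by protein-specific primary antibody and Alexa488 secondary, spot fluorescence as median of four replicate spots.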
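Wherever RUNX1 binding intensity (PBM fluorescence), RUNX1 alone is given: Full-length recombinant human RUNX1 bound to double-stranded 36-bp genomic probes on a high-density microarray, scored as Alexa488 fluorescence per spot via anti-RUNX1 antibody, median of four replicate spots.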

RUNX1, sequence (Q01196 whole entry): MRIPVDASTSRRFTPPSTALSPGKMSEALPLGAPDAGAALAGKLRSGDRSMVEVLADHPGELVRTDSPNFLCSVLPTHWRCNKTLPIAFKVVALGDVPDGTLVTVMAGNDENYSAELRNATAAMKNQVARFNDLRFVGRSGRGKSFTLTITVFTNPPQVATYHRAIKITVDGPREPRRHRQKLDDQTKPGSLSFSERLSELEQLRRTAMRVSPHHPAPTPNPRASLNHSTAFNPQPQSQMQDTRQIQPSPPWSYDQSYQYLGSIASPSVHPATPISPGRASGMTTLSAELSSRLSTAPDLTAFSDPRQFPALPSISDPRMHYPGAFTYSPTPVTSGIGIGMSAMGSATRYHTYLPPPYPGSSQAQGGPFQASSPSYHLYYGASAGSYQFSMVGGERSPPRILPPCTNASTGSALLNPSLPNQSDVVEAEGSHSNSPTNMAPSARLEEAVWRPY

TTAAACACGGAAGTGCATCGGTTGTTGTGGTTATTC: the ETS1 binding intensity in the experiment with ETS1 [1] was determined as 1260; in the experiment with ETS1 [3], 4360. Besides, the results for the RUNX1 binding intensity in the experiment with RUNX1 [2] and with RUNX1 [4] were 845 and 1150, respectively.
Taken in the same sequence, the figures for TGGATGGCAAGCAACGGAAACCGCAAACAGGGCTGT were 1700, 6230, 15600 and 26600.
The like results for CGACCGGAACCACTCTGAGGCGCTGCCGCAGACACC were, in that order, 533, 583, 919 and 1010.
The like results for AACAACAGGATGCTCTCTAGTCTAACAGTGGTAACA were, in that order, 847, 820, 866 and 1020.
Consider CTGCCGCGACAGACAGGATGTGGCTTCTGCTCTGTC, for which the ETS1 binding intensity with ETS1 [1] came out at 8750; with ETS1 [3], 16900. Also, the RUNX1 binding intensity with RUNX1 [2] was 610; with RUNX1 [4], 1960.
As to GGGGGAGTTTTCGGAAGCGCTAACCGCGTTGGGGCC, the ETS1 binding intensity in the experiment with ETS1 [1] is 365; with ETS1 [3] it was 874. Moreover, the RUNX1 binding intensity was 860 with RUNX1 [2] and 954 with RUNX1 [4].
For the sequence CTCTGCTTCCTGTCTTTGAATGCCTCTGTGGTTTTC, the ETS1 binding intensity stood at 675 with ETS1 [1] and 2540 with ETS1 [3]. Further, the RUNX1 binding intensity with RUNX1 [2] came out at 2080; in the experiment with RUNX1 [4] it was 4320.
Take TGAAGTTGGTGTTTTCCGGGGGCGGTTTTTCCATTG: the ETS1 binding intensity worked out at 504 with ETS1 [1] and 451 with ETS1 [3]. The RUNX1 binding intensity with RUNX1 [2] was determined as 897; with RUNX1 [4], 969.
Regarding GCACACCGGAACTCACACCTGAAACCACAGAACCAA, the ETS1 binding intensity with ETS1 [1] is 868; with ETS1 [3] it was 4300. In addition, the RUNX1 binding intensity with RUNX1 [2] is 2180; with RUNX1 [4], 5220.
Taken in the same sequence, the figures for CGGCTGGCAGGAAGTGGCCACTTGAACCGCAGATGC were 4480, 23300, 1190 and 3880.
Consider ATGTTTGGGGCCGGAAGTGGGTTGGAGGTGTGGCGG, for which the ETS1 binding intensity worked out at 24700 in the experiment with ETS1 [1] and 23800 with ETS1 [3]. For the same sequence, the RUNX1 binding intensity was 706 with RUNX1 [2] and 2830 with RUNX1 [4].
On to AGGGACTTCCGGTGACCAGAGCACTAGCGCCGCAAA, for which the ETS1 binding intensity with ETS1 [1] amounted to 2160; with ETS1 [3], 1990. Also, the RUNX1 binding intensity was determined as 768 in the experiment with RUNX1 [2] and 2070 with RUNX1 [4].
The like results for CAGGTTGTTGAGGATGTGGAGAAACCGCAACCTCGT were, in that order, 581, 7360, 3670 and 6690.
The like results for GGCTCGGCAAACATCCGGCTCCGCGGTGGAACGGGA were, in that order, 1430, 1910, 785 and 1580.
